Assay results as given in PMC7826789 (International Journal of Molecular Sciences, 2021).

System: TTK
Conditions: Compound Concentration (nM):1000
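Note: KINOMEscan scanMAX binding as percent activity remaining versus control; lower means stronger binding.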

SMILES	Percent Control [%]
Cl.O=C(Nc1ccc(Oc2ccc3[nH]c(NC(=O)c4ccco4)nc3c2)cc1)Nc1cc(C(F)(F)F)ccc1F [GW683134A]	85
CN(C)CCNC(=O)Nc1ccc(N(C)c2ccnc(Nc3ccc(CS(C)(=O)=O)cc3)n2)cc1.Cl [GW830900A]	68
CCn1c(-c2nonc2N)nc2c(C#CC(C)(C)O)nc(OCCNC)cc21.Cl [GSK949675]	91
NS(=O)(=O)c1ccc(N/N=C2\C(=O)Nc3ccc(C(=O)NCc4ccncc4)cc32)cc1 [GW300657X]	5.5
Cl.O=S1CCN(Cc2ccc(-c3ccc4ncnc(Nc5ccc(OCc6ccccc6)c(F)c5)c4c3)o2)CC1 [GW576924A]	100
Cl.O=C(O[C@H]1CN[C@H](C#Cc2cc3ncnc(Nc4ccc5c(cnn5Cc5ccccc5)c4)c3s2)C1)N1CCOCC1 [GSK200398A]	100
